Source: PubChem
Compounds with a hit are over-represented: about 3.8% of the library has one in this group of screens.
TrxR1 inh = blocks rat thioredoxin reductase 1; recombinant rTrxR1, NADPH fluorescence consumption, selenite substrate; Potency, µM (doses to about 114 µM), inactives show top-dose activity change, negative = inhibition, usual class: inhibitors; hit rate 1% among 390,000; AID 588453; further: nearly all actives have a fitted effect of over 65% in size
Target sequence (O89049 whole entry, looked up): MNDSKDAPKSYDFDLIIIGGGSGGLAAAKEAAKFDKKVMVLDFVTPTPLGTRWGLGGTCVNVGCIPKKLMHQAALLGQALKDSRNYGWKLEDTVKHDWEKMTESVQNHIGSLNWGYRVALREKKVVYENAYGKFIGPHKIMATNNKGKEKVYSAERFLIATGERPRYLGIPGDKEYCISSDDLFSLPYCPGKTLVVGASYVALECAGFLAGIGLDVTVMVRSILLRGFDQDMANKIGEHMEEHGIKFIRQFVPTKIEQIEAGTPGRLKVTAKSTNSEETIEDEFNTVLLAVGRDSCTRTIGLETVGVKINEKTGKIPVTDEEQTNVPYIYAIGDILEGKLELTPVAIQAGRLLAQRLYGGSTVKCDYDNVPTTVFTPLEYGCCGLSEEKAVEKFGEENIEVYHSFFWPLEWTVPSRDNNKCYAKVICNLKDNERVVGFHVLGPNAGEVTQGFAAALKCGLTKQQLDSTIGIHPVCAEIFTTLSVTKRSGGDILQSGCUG
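Rat TrxR1 (90 nM in the dispensed reagent) was pre-reduced with 400 uM NADPH for 5 min at room temperature, then incubated with compound for 15 min. After 400 uM selenite was added, NADPH fluorescence (Ex 340/Em 450 nm) was followed for 8 min.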
GLS inhibitor = inhibitors of human glutaminase (GLS). O94925. GLS enzymatic activity, qHTS titration. Potency, µM (top dose mostly 45.5 µM), without a hit: at the highest dose activity change, negative = inhibition, usual class: inhibitors. hit rate 0.21% among 410,000. AID 624170
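hKGA in 45 mM KH2PO4 pH 8.2, 0.02% Tween-20 with pin-transferred compounds; 1 mM L-glutamine (stock) plus glutamate oxidase/HRP/Amplex Red coupling added. Fluorescence read initially and after 30 min at RT.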
VDR inhibitor = blocks the human vitamin D receptor; VDR-SRC2-3 peptide fluorescence polarization, 2 h; P11473; Potency, µM, for the others: max response, negative = inhibition, usual class: inhibitors; AID 504847; hit rate 0.93% among 400,000
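Measured by FP: displacement of SRC2-3 coactivator peptide from VDR by library compounds, following a two-hour ambient incubation.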
Sfp inh = inhibitors of Bacillus subtilis Sfp phosphopantetheinyl transferase | Potency, µM, without a hit: largest response in the series, negative = inhibition, usual class: inhibitors | AID 1490 | Biochemical Sfp PPTase activity, qHTS | hit rate 3.5% among 310,000;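 further: the enzyme is Sfp with the accession as filed and its product quenches rhodamine fluorescence; 0% = enzyme reaction without inhibitor and -100% = no enzyme wells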
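Fluorescence-quenching assay: 15 nM Sfp-PPTase preincubated 15 min at room temperature with compound, then 5 uM rhodamine-CoA and 12.5 uM BHQ-2-labelled YbbR peptide added. Fluorescence (ex 525/em 598 nm) read at start and after 30 min; difference gives rate.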
GCN5L2 inh = inhibitors of human GCN5L2 histone acetyltransferase | Q92830 | GCN5L2 HAT assay, ThioGlo1 CoA-SH fluorescence | Potency, µM (top dose mostly 58.9 µM), for inactives: at the highest dose activity change, negative = inhibition, most hits filed as inhibitors | hit rate 0.21% among 390,000 | AID 504327
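Titration-based screen in which CoA formation is detected via maleimide probe ThioGlo1 (50uM) turning fluorescent on thiol reaction; substrates H3(1-25) 75uM and acetyl-CoA 70uM, GCN5L2 20nM, 20 min incubation at room temperature.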
TrxR1 substrate = substrates of rat thioredoxin reductase 1; purified TrxR1 substrate turnover, NADPH consumption readout; Potency, µM (doses to about 114 µM), for the others: at the highest dose activity change, negative = substrate turnover; hit rate 0.01% among 390,000; further: nearly all actives have a fitted effect of over 50% in size
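Rat TrxR1, dispensed at 90 nM, was prereduced with 400 uM NADPH (final) for 5 min at ~22 deg C, then incubated with compound 15 min before 400 uM selenite. A first-read NADPH fluorescence drop versus no-compound background flagged substrates.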
* hit, by the source's call; ? = inconclusive; nt = no result shown; [ ] = remark or other dose. The call rests on the fitted dose curve; in most records, active means well fitted curve in the direction sought with a large enough effect; inconclusive means small, poorly fitted or top-dose-only effect, or another doubt; inactive means no such curve, though single readings can be large; an effect the other way counts as inactive or inconclusive. Unless noted, on the % scale 0 is the no-effect control and ±100 the full control effect; potency means the concentration at half of the fitted maximal effect.

SMILES | TrxR1 inh | GLS inhibitor | VDR inhibitor | Sfp inh | GCN5L2 inh | TrxR1 substrate
O=C(CCc1nnc2ccc(N3CCCCC3)nn12)NCc1ccco1 | -9% | -4% | 1% | 14% | -21% | -3%
COc1ccc(CCn2c3c(c(=O)[nH]c2=S)CN(Cc2ccccc2)CN3)cc1OC | ? | nt | 89µM* | nt | nt | -7%
Cc1cccnc1NC(=S)Nc1ccc(F)cc1F | -45% | -2% | ? | 18µM* | -1% | 1%[57.1 µM]
COc1ccc2[nH]cc(CCNc3ncnc4ccc(-c5ccoc5)cc34)c2c1 | nt | nt | ? | 3% | -16% | nt
COC(=O)c1cc(Cl)c(NC(=O)/C=C/c2ccc(Cl)cc2)cc1OC | 5% | -1% | -8% | 15% | -2% | 32%
CCc1ccccc1NC(=O)Cn1c(=O)n(C(C)C)c(=O)c2oc3ccccc3c21 | -4% | -13% | -3% | nt | -4% | -8%
CSc1nnc2c(n1)OC=Nc1ccccc1-2 | -5% | 0% | 1% | 18% | -9% | -9%
CCOc1ccc(C(=O)NCCCCNC(=O)c2ccc(OCC)cc2)cc1 | 3%[57.1 µM] | 5% | -11% | -3% | 35µM* | 6%[57.1 µM]
COc1cccc(N2C(=O)CC(Sc3nc(C)cc(C)n3)C2=O)c1 (stereo not drawn) | 15%[57.1 µM] | 21% | 11% | -1% | -6% | -8%
COc1ccc(Br)c2oc(SC)cc(=O)c12 | -28% | -4% | -26% | 13% | -15%[88.6 µM] | 6%
CC1=NOC(=O)/C1=C/c1ccc2c(c1)OCO2 | -20%[57.1 µM] | -31% | 32µM* | 1% | -8% | 4%
CS(=O)(=O)c1ccc2nc(NC(=O)C3CC(=O)N(c4ccccc4)C3)sc2c1 (stereo not drawn) | 2%[57.1 µM] | 0% | ? | -5% | -3% | 5%[57.1 µM]
COc1cc(/C=C2\N=C(C)OC2=O)cc(OC)c1OC | 45µM* | 13% | 40µM* | 6% | -24% | 5%
COCCOC(=O)/C(=C/c1ccc(OC(=O)c2ccccc2)cc1)C(C)=O | ? | -7% | 22µM* | ? | -1% | 0%
O=C(O)c1sccc1NC(=O)c1c(Cl)cccc1Cl | -14% | 9% | -1% | 17% | 2% | -10%
Cc1cc(C)c(C(=O)/C=C/c2ccco2)c(=O)[nH]1 | ? | ? | -14% | 8.9µM* | -20% | -1%[57.1 µM]
CN1CCN(c2ncnc3ccc(-c4ccoc4)cc23)CC1 | nt | nt | 45µM* | 17% | -18% | nt
CCCCCC(O)CCc1n[nH]c(=S)n1-c1ccccc1 (stereo not drawn) | -33% | 0% | -3% | -5% | -21% | -8%
CCOc1ccc2c(c1)C(C)=CC(C)(C)N2C(=O)Nc1ccccc1F | -5% | 21% | -7% | 35µM* | -2% | 29%
Cc1ccc(N/C=C/C(=O)C(C)(C)C)c(O)c1 | -10%[57.1 µM] | 9% | 3% | 89µM* | -16% | -5%[57.1 µM]
Oc1sc(C=Nc2ccc(F)cc2)c2ccccc12 | 8% | 7% | -1% | 14µM* | ? | 2%
CCN1/C(=C/c2ccc3ccccc3[n+]2CC)C=Cc2ccccc21 | ? | 11% | 15% | 50µM* | -4%[0.501 µM] | -5%
Cc1ccc(C(=O)c2oc3ccc(Cl)cc3c2NC(=O)CN2CCN(C)CC2)cc1 | 11% | 7% | -15% | -28% | 0% | -2%
CCOC(=O)CN1NC2(CCC(C(C)(C)C)CC2)NC1=S (stereo not drawn) | -5% | 19% | 9% | 22µM* | -64% | 2%
O=c1c(CCc2ccccc2)nc2cnc(N3CCNCC3)nc2n1CCc1ccccc1 | nt | nt | ? | 40µM* | ? | nt
SMILES | TrxR1 inh | GLS inhibitor | VDR inhibitor | Sfp inh | GCN5L2 inh | TrxR1 substrate
O=C(O)c1ccc(/C=C2\CCCc3c2nc2ccccc2c3C(=O)O)cc1 | -24% | 6% | -29% | 13% | -11% | 9%
O=C(CCO)c1ccc(O)cc1 | ? | 7.9µM* | -13% | -7% | -4% | -1%
CCCCOC(=O)C(=O)Nc1cccc(-c2nn[nH]n2)c1 | nt | -5% | nt | nt | nt | nt
COc1ccc2c(c1)C(NC(C)=O)C(=O)N2C (stereo not drawn) | -8% | 1% | 5% | -6% | -1% | -7%
CCOC(=O)c1ccc(NC(=S)Nc2ccc3[nH]c(=O)[nH]c3c2)cc1 | ? | -2% | 0% | 40µM* | -8% | -2%
CCCCCc1ccc(OCCC[n+]2ccccc2)c(CCCCC)c1 | -2%[57.1 µM] | -3% | 4% | 16µM* | -3% | 8%[57.1 µM]
COC(=O)CN1C(=S)N(c2ccc(Cl)cc2)C(=O)C1CC(=O)Nc1ccc(F)cc1 (stereo not drawn) | -9% | -4% | 0% | -7% | -3% | -17%
CC1CCN(C(=S)c2ccc(O)cc2)CC1 | -17% | 29% | -11% | 56µM* | -8% | -10%
O=C(O)/C=C/C(=O)Nc1ccc(N2CCOCC2)nc1N1CCOCC1 | 16µM* | 36% | -27% | 10µM* | -9% | -4%
COc1c(O)cc(O)cc1O | nt | nt | 5% | 4% | 1% | nt
O=C(O)C1C2CCC(C2)C1C(=O)NCCCn1ccnc1 (stereo not drawn) | -1% | 16% | -9% | -11% | -3% | -2%
N#Cc1ccc2sn(-c3ccccc3)c(=O)c2c1 | nt | 6.3µM* | nt | nt | nt | nt
O=C(O)Cc1ccc(NC(=O)c2cnccn2)cc1 | 12% | -3% | -11% | -13% | -15% | 5%
CCOc1cccc(C2C(C(=O)c3ccc(C)o3)=C(O)C(=O)N2c2nccs2)c1 (stereo not drawn) | -44%[57.1 µM] | 5% | 4% | 56µM* | -10% | -3%
O=C(NCC1CC1)c1ccc2c3n(nc2c1)-c1ccc(Cl)cc1CO3 | 7%[57.1 µM] | 5% | 3% | nt | nt | 11%[57.1 µM]
C/C(CCc1oc2ccccc2c1-c1ccc(C)o1)=N/O | ? | 14% | -13% | 28µM* | -7% | 3%
CCC(NC(=O)NNC(=O)c1ccncc1)(C(F)(F)F)C(F)(F)F | 5%[57.1 µM] | -36% | 7% | -4% | -5% | 7%[57.1 µM]
NC(=O)c1ccccc1NC(=O)/C=C/c1ccccc1 | 7% | 5% | -9% | 7% | -4% | 9%
Cc1oc(C)c2c(=O)ccc3c(c12)OC(N)=C(C#N)C3c1ccccc1Cl (stereo not drawn) | ? | 56% | -17% | 50µM* | -14% | 5%[57.1 µM]
CCCOc1ccc(C(=O)N2CCCc3ccccc32)cc1 | 10% | nt | -2% | 0% | -2% | -2%
